# Screening data deposited in PubChem by National Center for Advancing Translational Sciences (NCATS).
# Cruzain inh Det: blocks cruzain activity in presence of Triton detergent | P25779 | purified cruzain, Z-FR-AMC fluorescence, 0.01% Triton | Potency, µM, for the others: max response, negative = inhibition, usual class: inhibitors | 200,000 tested, 0.43% active;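 also: plate controls were neutral wells for no effect and buffer without enzyme for full effect; nearly all actives have a fitted effect of over 40% in size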
# Target sequence (P25779 123-467 limits assumed): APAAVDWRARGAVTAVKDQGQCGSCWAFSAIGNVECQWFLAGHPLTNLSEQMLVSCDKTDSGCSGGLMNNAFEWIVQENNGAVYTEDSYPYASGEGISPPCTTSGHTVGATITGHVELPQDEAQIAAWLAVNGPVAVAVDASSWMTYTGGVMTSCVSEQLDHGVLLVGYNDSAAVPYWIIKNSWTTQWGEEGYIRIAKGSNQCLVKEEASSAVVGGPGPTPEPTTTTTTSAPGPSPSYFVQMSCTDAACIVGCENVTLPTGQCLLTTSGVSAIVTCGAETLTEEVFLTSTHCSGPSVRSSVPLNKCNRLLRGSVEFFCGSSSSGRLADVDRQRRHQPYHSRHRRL
#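 Steps: dispense cruzain (1.5 nM final) in acetate buffer pH 5.5 with DTT and 0.01% Triton X-100; pin-transfer compounds; incubate 15 min RT; add Z-FR-AMC (2 uM final); read fluorescence every 30 s, using the 60 s intensity change.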
# Cruzain inh noDet: inhibitors of Trypanosoma cruzi cruzain without detergent | P25779 | purified cruzain, Z-FR-AMC fluorescence, no detergent | Potency, µM, for inactives: max response, negative = inhibition, actives largely listed as inhibitors | 200,000 tested, 2.3% active | AID 1476;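 also: plate controls were enzyme without inhibitor for no effect and buffer without enzyme for full effect; nearly all actives have a fitted effect of over 40% in size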
#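 Purified cruzain at 1.5 nM, pre-incubated 15 min with compound at room temperature in 100 mM sodium acetate pH 5.5, 5 mM DTT, 0.00005% Triton X-100. Reaction started with 2 uM Z-FR-AMC; AMC fluorescence increase over 60 s gives rate.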
# Active calls of the source: *; ? = inconclusive. Sampled rows, rich in hits. Any-hit rate of the full collection: about 2.4%. Calls follow the shape of the dose curve; as a rule, active = well fitted curve in the direction sought with a large enough effect; inconclusive = small, poorly fitted or top-dose-only effect, or another doubt; inactive = no such curve, though single readings can be large; an effect the other way counts as inactive or inconclusive. Potency is read from the fitted curve at half-maximal effect.
SMILES,Cruzain inh Det,Cruzain inh noDet
CN(C)c1ccc(N=Nc2ccccc2)cc1,-8%,-13%
O=C(NCCc1nc2ccccc2[nH]1)c1ccco1,-24%,13µM*
Cc1cccc(C(=O)NCc2nc3ccccc3n2Cc2ccccc2Cl)c1,-15%,16%
COc1cc(NC(C)CCCN)c2ncccc2c1 (stereo not given),1%,-11%
COc1ccc(N2C(=O)CS(=O)(=O)C23C(=O)N(Cc2ccccc2)c2ccccc23)cc1 (stereo not given),-3%,3.2µM*
N#CCOc1nc(N2CCOCC2)nc(N2CCOCC2)n1,-1%,6%
Oc1cc(Cl)cc(Cl)c1,-2%,-9%
CCOc1ccc(C(=O)Nc2cccc(OCc3cc(=O)n4cc(C)sc4n3)c2)cc1,-1%,-3%
COc1ccc(-c2noc(-c3ccc(NCCc4ccccc4)c([N+](=O)[O-])c3)n2)cc1,-2%,-9%
COc1ccc(C(=O)Nc2ccc(C(=O)OCC(=O)c3cccc4ccccc34)cc2)cc1,0%,1.6µM*
CCCN(CC1CC1)C(=O)CSc1nnc(-c2cc(-c3cccs3)nc3ccccc23)o1,-4%,16µM*
CN(C)c1ccc(/C=N/NC(=O)c2ccc(CN3C(=O)c4cccc5cccc3c45)cc2)cc1,-1%,4µM*
Cc1[nH]c2ccccc2c1C(=O)COC(=O)CCS(=O)(=O)c1ccccc1Cl,-9%,-8%
COc1cccc(NC(=O)C(=O)N/N=C/c2cc(C)n(-c3ccc(Cl)c(Cl)c3)c2C)c1,0%,16µM*
Cc1ccc(-c2cc3nc(-c4ccccc4)cc(N4CCOCC4)n3n2)cc1,-7%,?
O=C(O)c1ccccc1NCn1c(=S)sc2ccccc21,13%,4%
Cc1ccc(N2CCN(C3=NC(=O)C(Cc4ccccc4)S3)CC2)cc1 (stereo not given),28µM*,-4%
C=C(C)C(=O)C1CCCCC1,3%,6%
O=C(Nc1ccc(N2CCCC2)cc1)c1ccc2ccccc2c1,-23%,16µM*
O=C(CSc1nc2c([nH]c3ccccc32)c(=O)n1-c1ccccc1)Nc1ccc(Cl)c(Cl)c1,-1%,13µM*
COc1ccc(C)cc1NC(=O)c1ccc(N(C)S(C)(=O)=O)cc1,-9%,-5%
CCC(=O)N1c2ccccc2CC1C(=O)NCc1cc(Br)ccc1OC (stereo not given),0%,3%
COc1cccc(NC(=O)CSc2nc3n[nH]c(C)c3c(=N)n2-c2cccc(OC)c2)c1,0%,?
CCOC(=O)c1cc(-c2ccccc2)sc1NC(=O)CSc1nncs1,-10%,29%
Cc1nn(-c2ccccc2)c(N2CCCC2)c1/C=N/NC(=O)c1cc(-c2cccnc2)nc2ccccc12,-7%,24%
SMILES,Cruzain inh Det,Cruzain inh noDet
COc1ccc(NCc2cc3cc4c(cc3n(CC(=O)Nc3cc(C)cc(C)c3)c2=O)OCO4)cc1,-5%,?
Cc1cccn2c(=O)c3cc(C(=O)NCc4ccco4)c(=N)n(CCOCCO)c3nc12,-4%,5%
O=C(Nc1ccc(C(=O)N2CCN(c3ccccc3)CC2)cc1)c1nsc2ccccc12,-1%,-29%
CCCCNC(=S)N(C)/N=C/c1sc(N2CCCCC2)nc1-c1cccs1,-3%,-28%
CCc1c(C)sc2c1CCN(C(=O)Nc1ccccc1C(F)(F)F)C2c1ccccc1 (stereo not given),-6%,-12%
O=C1S/C(=C\c2ccccc2)C(=O)N1CC(O)Cn1c2ccccc2c2ccccc21 (stereo not given),-4%,32µM*
COC(=O)C=P(c1ccccc1)(c1ccccc1)c1ccccc1,2%,-2%
O=C(CNc1cccc2ccccc12)N/N=C/c1cccc(Oc2ccccc2)c1,0%,20µM*
CC(C)c1ccc(-c2noc(SCC(=O)N3CCCCC3)n2)cc1,0%,11%
CCS(=O)(=O)c1ccc(C(=O)N2CCN(c3nc4c(OC)ccc(C)c4s3)CC2)cc1,-9%,?
O=C(CSc1nc2ccccc2s1)NCCOc1ccccc1,-5%,0%
Cc1ccc(/C=C2/CCc3c([nH]c4ccccc34)C2=O)cc1,6%,32µM*
C=CCNC(=O)c1cc([N+](=O)[O-])cc2c(=O)[nH]c(Nc3ccc(Cl)c(Cl)c3)nc12,-11%,-7%
CC1=Nc2cccc3cccc(c23)N1,-2%,-16%
O=[As](O)(O)c1ccc(NCc2ccccc2)cc1,2%,3%
CCSc1nc2c([nH]c3ccccc32)c(=O)n1-c1ccc(F)cc1,-2%,3%
Cn1c(=O)c2sccc2n2c(CCC(=O)N3CCN(c4ccc(F)cc4)CC3)nnc12,-2%,2%
COc1ccc(OC)c(NC(=O)c2cccc(S(=O)(=O)N(Cc3ccccc3)c3ccccc3OC)c2)c1,-1%,?
COc1cccc(N2CCN(C(=O)C3CCN(S(=O)(=O)c4c(C)noc4C)CC3)CC2)c1,-1%,?
COc1cc(OC)c2cc(-c3ccncc3)cnc2c1,-5%,4%
Cc1cccc(NC(=O)CN2C(=O)S/C(=C\C(=O)Nc3ccc(Cl)cc3)C2=O)c1,-1%,13µM*
CC(=O)c1nn(-c2cccc(Br)c2)cc1C(=O)c1ccc2ccccc2c1,4%,10µM*
CC(NC(=O)c1ccc(F)cc1)c1nc2ccccc2n1Cc1ccccc1F (stereo not given),0%,3%
Cc1cc(C)cc(-c2cc3c(c(-c4c(O)c(-c5cc(C)cc(C)c5)cc5c4CCCC5)c2O)CCCC3)c1,1%,16µM*
Cc1ccc(NC(=O)CSc2nnc([C@@H](N)Cc3c[nH]c4ccccc34)o2)c(C)c1,18µM*,16µM*
SMILES,Cruzain inh Det,Cruzain inh noDet
Cc1cc(N)c2ccccc2[n+]1CCCCCCCCCCCCCC[n+]1c(C)cc(N)c2ccccc21,13µM*,20µM*
COC(=O)c1cccc(Nc2c(-c3ccc(SC)cc3)nc3nc[nH]n23)c1,-7%,6%
COC(=O)c1ccc(OC)c(CN2C(=O)N(c3ccc(C(C)=O)cc3)S(=O)(=O)c3ccccc32)c1,2%,-18%
COc1ccc(-c2nnc3sc(-c4ccccn4)nn23)cc1,2%,-9%
COc1ccc(S(=O)(=O)c2c(Nc3ccc(F)cc3)sc(C(=O)c3ccc(C)cc3C)c2N)cc1,-1%,5µM*
CCCCOCC1CO1 (stereo not given),-2%,5%
COc1cc(/C(C)=N\NC(N)=S)cc(OC)c1OC,5µM*,1.3µM*
Cc1cccc(Cc2cnc(NC(=O)CN3C(=O)/C(=C/c4ccccc4)SC3=S)s2)c1,-5%,?
COc1ccc(NC(=O)CSc2ncccc2C(=O)OC(C)C)cc1OC,-2%,9%
O=C(Nc1cccc(Cl)c1)Nc1nnc(CSCCOc2ccc(Cl)cc2)s1,-4%,?
O=C(Nc1ccc([N+](=O)[O-])cc1)c1cn(-c2ccccc2)nc1-c1cc2ccccc2o1,-3%,7.9µM*
Cc1c(Cl)ccc2sc(NC(=O)CN3C(=O)c4ccccc4C3=O)nc12,0%,10µM*
